PubChem BioAssay AID1159580 (chemical genetic matrix, 2015)
Where “and” joins values, the source holds several entries; their conditions need not be identical. Identical values can stand only once. Hit rate of the full screen: of about 5,500 compounds, about 2,000 (36%) were called active. Roughly 18% stayed inconclusive and do not appear here. Rule as the data show it: active = normalized growth mostly below about 0.91 (no sharp cut-off); inconclusive = no clear call, values can overlap the other calls; inactive = mostly above about 0.92. The list shows a part of the results.

Test: chemical genetic growth profiling, strain panel (AID 1159580);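 also: tested at 20 µM; growth read once vehicle control cultures reached saturation at 30 °C; 1 = growth at the plate median or of vehicle wells; lower values mean less growth of the strain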
Settings: S. cerevisiae deletion strains, growth OD

Measured: normalized growth

CCCCCCCCCCCCCCCC[n+]1ccccc1
active: locus YAL013W, strain DEP1, stronger effect = lower value 0.0574 | locus YAL021C, strain ccr4, stronger effect = lower value 0.0611 | locus YAL026C, strain drs2, stronger effect = lower value 0.0581 | locus YAL030W, strain snc1, stronger effect = lower value 0.0525 | locus YBL061C, strain skt5, stronger effect = lower value 0.0581 | locus YBR009C, strain hhf1, stronger effect = lower value 0.0558 | locus YBR021W, strain FUR4, stronger effect = lower value 0.0963 | locus YBR023C, strain chs3, stronger effect = lower value 0.0594 | locus YBR171W, strain sec66, stronger effect = lower value 0.0739 | locus YBR229C, strain ROT2, stronger effect = lower value 0.0303 | locus YBR231C, strain swc5, stronger effect = lower value 0.0577 | locus YBR279W, strain paf1, stronger effect = lower value 0.0555 | locus YCL011C, strain gbp2, stronger effect = lower value 0.053 | locus YCL016C, strain dcc1, stronger effect = lower value 0.0599 | locus YCL029C, strain bik1, stronger effect = lower value 0.058 | locus YCL061C, strain MRC1, stronger effect = lower value 0.0607 | locus YCL069W, strain vba3, stronger effect = lower value 0.0581 | locus YCR088W, strain abp1, stronger effect = lower value 0.0584 | locus YDL005C, strain med2, stronger effect = lower value 0.0695 | locus YDL035C, strain GPR1, stronger effect = lower value 0.0498 | locus YDL040C, strain nat1, stronger effect = lower value 0.0541 | locus YDL074C, strain BRE1, stronger effect = lower value 0.0827 | locus YDL101C, strain DUN1, stronger effect = lower value 0.0526 | locus YDL134C, strain PPH21, stronger effect = lower value 0.0538 | locus YDL185W, strain tfp1, stronger effect = lower value 0.0538 | locus YDL192W, strain arf1, stronger effect = lower value 0.0595 | locus YDR001C, strain nth1, stronger effect = lower value 0.0571 | locus YDR069C, strain doa4, stronger effect = lower value 0.0582 | locus YDR101C, strain arx1, stronger effect = lower value 0.0554 | locus YDR137W, strain rgp1, stronger effect = lower value 0.0947 | locus YDR150W, strain NUM1, stronger effect = lower value 0.0551 | locus YDR159W, strain sac3, stronger effect = lower value 0.0818 | locus YDR162C, strain NBP2, stronger effect = lower value 0.047 | locus YDR195W, strain ref2 0.109 | locus YDR297W, strain sur2, stronger effect = lower value 0.0517 | locus YDR318W, strain mcm21, stronger effect = lower value 0.0596 | locus YDR334W, strain swr1, stronger effect = lower value 0.061 | locus YDR335W, strain msn5, stronger effect = lower value 0.0563 | locus YDR388W, stronger effect = lower value 0.0552 | locus YDR392W, strain spt3, stronger effect = lower value 0.068 | locus YDR502C, strain sam2, stronger effect = lower value 0.0615 | locus YEL003W, strain gim4, stronger effect = lower value 0.0501 | locus YEL037C, strain rad23, stronger effect = lower value 0.0542 | locus YEL061C, strain CIN8 (second series), stronger effect = lower value 0.0582 | locus YEL061C, strain CIN8, stronger effect = lower value 0.0502 | locus YER015W, strain faa2, stronger effect = lower value 0.0581 | locus YER016W, strain bim1, stronger effect = lower value 0.0593 | locus YER110C, stronger effect = lower value 0.0712 | locus YER111C, strain swi4, stronger effect = lower value 0.0669 | locus YER155C, strain BEM2 (second series), stronger effect = lower value 0.0821 | locus YER155C, strain BEM2, stronger effect = lower value 0.0622 | locus YER167W, strain BCK2, stronger effect = lower value 0.0514 | locus YFR010W, strain ubp6, stronger effect = lower value 0.0662 | locus YGL078C, strain dbp3, stronger effect = lower value 0.0557 | locus YGL086W, strain mad1, stronger effect = lower value 0.0563 | locus YGL167C, strain pmr1, stronger effect = lower value 0.0673 | locus YGL173C, strain kem1, stronger effect = lower value 0.0629 | locus YGL227W, strain vid30, stronger effect = lower value 0.062 | locus YGL240W, strain doc1, stronger effect = lower value 0.0671 | locus YGL248W, strain PDE1, stronger effect = lower value 0.0451 | locus YGL253W, strain hxk2, stronger effect = lower value 0.0516 | locus YGR135W, strain pre9, stronger effect = lower value 0.0612 | locus YGR252W, strain gcn5, stronger effect = lower value 0.17 | locus YHR013C, strain ard1, stronger effect = lower value 0.0961 | locus YHR027C, strain rpn1, stronger effect = lower value 0.0594 | locus YHR030C, strain SLT2, stronger effect = lower value 0.0512 and 0.0945 | locus YHR079C, strain IRE1 (second series), stronger effect = lower value 0.0605 | locus YHR079C, strain IRE1, stronger effect = lower value 0.11 | locus YHR094C, strain hxt1, stronger effect = lower value 0.0564 | locus YHR129C, strain ARP1, stronger effect = lower value 0.0537 | locus YHR142W, strain chs7, stronger effect = lower value 0.0693 | locus YHR200W, strain rpn10, stronger effect = lower value 0.0581 | locus YIL066C, strain RNR3, stronger effect = lower value 0.0411 | locus YIL073C, strain SPO22, stronger effect = lower value 0.106 | locus YIL125W, strain kgd1, stronger effect = lower value 0.0545 | locus YIR030C, strain dcg1, stronger effect = lower value 0.0571 | locus YJL092W, strain hpr5, stronger effect = lower value 0.0574 | locus YJL095W, strain BCK1 (second series), stronger effect = lower value 0.0528 | locus YJL095W, strain BCK1, stronger effect = lower value 0.0624 and 0.0966 | locus YJL115W, strain asf1, stronger effect = lower value 0.0684 | locus YJL129C, strain trk1, stronger effect = lower value 0.0768 | locus YJL134W, strain LCB3, stronger effect = lower value 0.047 | locus YJL154C, strain vps35, stronger effect = lower value 0.057 | locus YJL164C, strain tpk1, stronger effect = lower value 0.0549 | locus YJL166W, strain qcr8, stronger effect = lower value 0.0563 | locus YJL168C, strain set2, stronger effect = lower value 0.0564 | locus YJL187C, strain SWE1 (second series), stronger effect = lower value 0.0398 | locus YJL187C, strain SWE1, stronger effect = lower value 0.0529 | locus YJR043C, strain POL32, stronger effect = lower value 0.0648 | locus YJR066W, strain TOR1, stronger effect = lower value -0.000212 | locus YKL009W, strain mrt4, stronger effect = lower value 0.0643 | locus YKL068W, stronger effect = lower value 0.0564 | locus YKL085W, strain MDH1 (second series), stronger effect = lower value 0.0485 | locus YKL085W, strain MDH1, stronger effect = lower value 0.0485 | locus YKL160W, strain elf1, stronger effect = lower value 0.058 | locus YKR001C, strain vps1, stronger effect = lower value 0.0609 | locus YKR026C, strain gcn3, stronger effect = lower value 0.058 | locus YKR091W, strain srl3, stronger effect = lower value 0.0563 | locus YLL001W, strain dnm1, stronger effect = lower value 0.0595 | locus YLL026W, stronger effect = lower value 0.0533 | locus YLL041C, strain sdh2, stronger effect = lower value 0.0527 | locus YLR027C, strain aat2, stronger effect = lower value 0.0516 | locus YLR039C, strain RIC1, stronger effect = lower value 0.101 | locus YLR058C, strain SHM2, stronger effect = lower value 0.0432 | locus YLR102C, strain apc9, stronger effect = lower value 0.058 | locus YLR113W, strain HOG1, stronger effect = lower value 0.126 | locus YLR221C, strain rsa3, stronger effect = lower value 0.0565 | locus YLR258W, strain gsy2, stronger effect = lower value 0.0549 | locus YLR262C, strain YPT6 (second series), stronger effect = lower value 0.0739 | locus YLR262C, strain YPT6, stronger effect = lower value 0.0999 | locus YLR268W, strain sec22, stronger effect = lower value 0.0648 | locus YLR320W, strain mms22, stronger effect = lower value 0.0701 | locus YLR330W, strain CHS5, stronger effect = lower value 0.0543 | locus YLR342W, strain FKS1 (second series), stronger effect = lower value 0.0596 | locus YLR342W, strain FKS1, stronger effect = lower value 0.0608 | locus YLR357W, strain rsc2, stronger effect = lower value 0.119 | locus YLR370C, strain arc18, stronger effect = lower value 0.0588 | locus YLR371W, strain rom2, stronger effect = lower value 0.0606 | locus YLR384C, strain iki3, stronger effect = lower value 0.0569 | locus YLR418C, strain cdc73, stronger effect = lower value 0.0923 | locus YML016C, strain PPZ1, stronger effect = lower value 0.0531 | locus YML032C, strain rad52, stronger effect = lower value 0.0676 | locus YML120C, strain ndi1, stronger effect = lower value 0.0532 | locus YML124C, strain tub3, stronger effect = lower value 0.0589 | locus YMR058W, strain fet3, stronger effect = lower value 0.0569 | locus YMR078C, strain ctf18, stronger effect = lower value 0.0681 | locus YMR125W, strain sto1, stronger effect = lower value 0.0655 | locus YMR129W, stronger effect = lower value 0.0538 | locus YMR205C, strain PFK2, stronger effect = lower value 0.0777 | locus YMR223W, strain ubp8, stronger effect = lower value 0.061 | locus YMR231W, strain pep5, stronger effect = lower value 0.0645 | locus YMR307W, strain GAS1, stronger effect = lower value 0.134 | locus YNL067W, strain RPL9B, stronger effect = lower value 0.0493 | locus YNL071W, strain lat1, stronger effect = lower value 0.0582 | locus YNL153C, strain GIM3, stronger effect = lower value 0.0537 | locus YNL183C, strain NPR1, stronger effect = lower value -0.00168 | locus YNL209W, strain ssb2, stronger effect = lower value 0.0552 | locus YNL233W, strain BNI4, stronger effect = lower value 0.0562 | locus YNL248C, strain rpa49, stronger effect = lower value 0.0711 | locus YNL250W, strain rad50, stronger effect = lower value 0.0768 | locus YNL271C, strain bni1, stronger effect = lower value 0.0589 | locus YNL298W, strain CLA4, stronger effect = lower value 0.0577 | locus YNL307C, strain MCK1, stronger effect = lower value 0.0655 | locus YNL322C, strain KRE1 (second series), stronger effect = lower value 0.06 | locus YNL322C, strain KRE1, stronger effect = lower value 0.048 | locus YNR049C, strain mso1, stronger effect = lower value 0.0552 | locus YNR052C, strain pop2, stronger effect = lower value 0.0583 | locus YOL147C, strain pex11, stronger effect = lower value 0.0569 | locus YOR001W, strain rrp6, stronger effect = lower value 0.0649 | locus YOR061W, strain CKA2, stronger effect = lower value 0.0309 | locus YOR069W, strain VPS5, stronger effect = lower value 0.0516 | locus YOR070C, strain gyp1, stronger effect = lower value 0.0562 | locus YOR080W, strain dia2, stronger effect = lower value 0.0607 | locus YOR083W, strain WHI5, stronger effect = lower value 0.0593 | locus YOR106W, strain vam3, stronger effect = lower value 0.0617 | locus YOR136W, strain idh2, stronger effect = lower value 0.0704 | locus YOR144C, strain elg1, stronger effect = lower value 0.0544 | locus YOR184W, strain ser1, stronger effect = lower value 0.0674 | locus YOR231W, strain MKK1, stronger effect = lower value 0.0972 | locus YOR265W, strain rbl2, stronger effect = lower value 0.0533 | locus YOR270C, strain vph1, stronger effect = lower value 0.0863 | locus YOR290C, strain snf2, stronger effect = lower value 0.0573 | locus YOR316C, strain cot1, stronger effect = lower value 0.0567 | locus YPL051W, strain arl3, stronger effect = lower value 0.06 | locus YPL055C, strain LGE1, stronger effect = lower value 0.0709 | locus YPL078C, strain atp4, stronger effect = lower value 0.0604 | locus YPL106C, strain sse1, stronger effect = lower value 0.0881 | locus YPL240C, strain hsp82, stronger effect = lower value 0.0535 | locus YPL241C, strain CIN2, stronger effect = lower value 0.0502 | locus YPL256C, strain CLN2, stronger effect = lower value 0.113 | locus YPR119W, strain clb2, stronger effect = lower value 0.0599 | locus YPR141C, strain kar3, stronger effect = lower value 0.0617 | locus YPR163C, strain tif3, stronger effect = lower value 0.0683 | locus YPR167C, strain met16, stronger effect = lower value 0.06 | strain wtn01, stronger effect = lower value 0.061
